Results taken from PubChem BioAssay.
Calls of active or inactive are those of the source. Unless noted, the rule behind the calls is not given here.

Assays:
[1] = HepG2 liver cancer cell viability effects, profiling panel, resazurin fluorescence, 24 h, PK04 Diversity Set (AID 1172); conditions: higher = more signal; note: test concentration not given here
[2] = basal S. cerevisiae growth modulation, no modifier, primary screen, OD600, strain BY4716, 24 h, basal condition (AID 1173); conditions: OD600, 24 h, higher = more signal, called active from +8 up or from −8 down
[3] = MM1S myeloma cell viability, profiling panel, resazurin fluorescence, basal, 24 h, PK04 Diversity Set (AID 1174); conditions: higher = more signal, called active from +8 up or from −8 down;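 note: MM1S multiple myeloma cell line; test concentration not given here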
[4] = biological target: Dihydroorotate dehydrogenase (quinone), mitochondrial (Plasmodium falciparum (isolate 3D7)) (UniProt Q08210); assay: PfDHODH enzyme inhibitors, primary screen, biochemical, C-terminal His tag, absorbance 600 nm (AID 1175); conditions: DCIP absorbance 600 nm, higher = more signal, called active from +8 up or from −8 down;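 note: recombinant parasite enzyme with a five histidine tag at its C terminus; test concentration not given here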
Sequence of Dihydroorotate dehydrogenase (quinone), mitochondrial (Plasmodium falciparum (isolate 3D7)) (Q08210 whole entry, looked up): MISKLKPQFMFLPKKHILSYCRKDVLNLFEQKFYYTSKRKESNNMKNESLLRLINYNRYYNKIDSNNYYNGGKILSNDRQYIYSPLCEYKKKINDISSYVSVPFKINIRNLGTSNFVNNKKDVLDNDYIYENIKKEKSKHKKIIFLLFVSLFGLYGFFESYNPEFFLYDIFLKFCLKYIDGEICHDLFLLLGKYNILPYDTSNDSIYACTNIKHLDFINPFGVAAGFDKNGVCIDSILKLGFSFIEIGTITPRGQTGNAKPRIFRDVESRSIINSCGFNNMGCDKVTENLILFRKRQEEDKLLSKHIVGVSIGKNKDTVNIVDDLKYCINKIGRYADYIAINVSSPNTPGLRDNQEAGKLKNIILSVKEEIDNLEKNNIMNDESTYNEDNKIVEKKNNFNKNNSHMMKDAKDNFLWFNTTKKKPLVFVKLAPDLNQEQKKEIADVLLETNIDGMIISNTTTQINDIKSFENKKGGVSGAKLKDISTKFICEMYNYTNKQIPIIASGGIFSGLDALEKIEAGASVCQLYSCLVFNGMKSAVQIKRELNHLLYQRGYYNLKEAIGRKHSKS

[5] = P. aeruginosa biofilm formation inhibitors, primary screen, strain PAO1, LB-PBS medium, absorbance 600 nm (AID 1176); note: test concentration not given here; conditions: P. aeruginosa PAO1 growth/biofilm, A600, 12 h; higher = more signal
[6] = S. cerevisiae RM11-1a growth modifiers, primary screen, strain RM11-1a, OD600, basal, 24 h (AID 1177); conditions: OD600, 24 h, higher = more signal, called active from +8 up or from −8 down;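 note: cultures grown under basal conditions with no added stressor; test concentration not given here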
[7] = E. coli acrAB mutant growth effects, primary screen, E. coli filamentation inducers, strain DRC39, OD650, 24 h (AID 1178); conditions: higher = more signal, called active from +8 up or from −8 down;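 note: growth measured as culture turbidity by optical density at 650 nm; test concentration not given here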
[8] = E. coli acrAB mutant growth effects, primary screen, E. coli filamentation inducers, strain DRC39, OD650, 48 h (AID 1179);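 note: screen aims at cell division blockers that make cells filament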; conditions: E. coli DRC39 delta-acrAB growth, higher = more signal, called active from +8 up or from −8 down
[9] = RPMI8226 myeloma cell viability, profiling panel, resazurin fluorescence, basal, 24 h, PK04 Diversity Set (AID 1180); conditions: higher = more signal;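 note: RPMI8826 multiple myeloma cell line at 5000 cells per well; test concentration not given here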
[10] = biological target: E3 ubiquitin-protein ligase XIAP (Homo sapiens) (UniProt P98170); assay: XIAP binders, primary screen, biophysical, small-molecule microarray, fluorescence 635 nm (AID 1181); conditions: small-molecule microarray binding, higher = more signal;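 note: score merges 667 nm emission and signal to noise over triplicate slides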
Sequence of E3 ubiquitin-protein ligase XIAP (Homo sapiens) (P98170 whole entry, looked up): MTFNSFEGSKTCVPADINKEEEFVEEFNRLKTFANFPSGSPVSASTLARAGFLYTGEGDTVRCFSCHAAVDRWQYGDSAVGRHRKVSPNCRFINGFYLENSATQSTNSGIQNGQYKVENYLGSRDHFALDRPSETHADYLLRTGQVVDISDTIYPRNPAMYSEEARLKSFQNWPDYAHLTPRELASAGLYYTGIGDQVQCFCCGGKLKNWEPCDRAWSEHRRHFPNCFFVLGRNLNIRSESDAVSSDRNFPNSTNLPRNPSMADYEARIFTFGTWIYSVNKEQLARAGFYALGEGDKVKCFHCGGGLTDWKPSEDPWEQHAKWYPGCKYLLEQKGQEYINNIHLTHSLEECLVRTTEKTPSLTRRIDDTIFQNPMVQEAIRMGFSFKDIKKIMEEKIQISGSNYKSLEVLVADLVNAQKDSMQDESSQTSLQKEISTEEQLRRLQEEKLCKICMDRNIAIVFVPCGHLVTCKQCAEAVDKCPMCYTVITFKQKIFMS

SMILES	z-score [1]	z-score [2]	z-score [3]	composite z-score [4]	z-score [5]	z-score [6]	z-score [7]	z-score [8]	z-score [9]	composite z-score [10]
C=CCNC(=O)[C@H]1[C@@H]2C(=O)O[C@@H](c3ccccc3)[C@@H](c3ccccc3)N2[C@@H](c2ccccc2OCCO)[C@]12C(=O)N(C(=O)OCCOC)c1ccccc12	-0.293	1.52 (inactive)	-1.04 (inactive)	0.692 (inactive)	2.98 (inactive)	2 (inactive)	0.225 (inactive)	-0.369 (inactive)	-2.9	0.0797
C=CCOC(=O)[C@H]1[C@@H]2C(=O)O[C@@H](c3ccccc3)[C@@H](c3ccccc3)N2[C@@H](c2ccc(OCCOC(=O)[C@H]3C[C@H]4C(=O)NCC(=O)N4[C@H]3c3ccc(O)cc3)cc2)[C@]12C(=O)Nc1ccc(I)cc12	0.0134	1.27 (inactive)	0.478 (inactive)	0.383 (inactive)	2.83 (inactive)	1.7 (inactive)	0.157 (inactive)	0.987 (inactive)	0.642	-0.0351
COCCOC(=O)N1C(=O)[C@@]2(c3cc(C#CCC(C(=O)OC)C(=O)OC)ccc31)[C@H](C(N)=O)[C@H]1C(=O)O[C@H](c3ccccc3)[C@H](c3ccccc3)N1[C@@H]2c1ccc(OCCO)cc1	0.58	1.53 (inactive)	-0.456 (inactive)	-0.383 (inactive)	2.88 (inactive)	3.39 (inactive)	0.71 (inactive)	0.108 (inactive)	-1.81	0.0251
CC(C)C[C@H]1NC(=O)[C@H](Cc2ccccc2)NC(=O)[C@@]23C(=O)N[C@@H](Cc4ccccc4)C2[C@H](C)[C@@]2(C)O[C@H]2C3/C=C/C/C=C\CNC1=O (stereo not given in full)	-0.59	-0.396 (inactive)	-0.263 (inactive)	-0.228 (inactive)	0.519 (inactive)	-0.711 (inactive)	-0.437 (inactive)	-0.231 (inactive)	-0.0041	-0.17
NCCCC[C@@H]1NC(=O)[C@H]2C[C@@H](C(=O)O)[C@@H](c3cccc(OCCO)c3)N2C1=O	-0.578	-0.0349 (inactive)	0.152 (inactive)	-6.64 (inactive)	0.628 (inactive)	1.08 (inactive)	0.191 (inactive)	-0.28 (inactive)	-0.438	0.201
CCCC[C@H]1OB(O)C[C@H]2C1=C(COC)C[C@H]1C(=O)C=CC(=O)[C@H]12	-0.796	-3.96 (inactive)	-0.203 (inactive)	-2.14 (inactive)	1.52 (inactive)	0.0887 (inactive)	1.13 (inactive)	0.756 (inactive)	-0.0072	-0.0238
CCOC(=O)C[C@H]1[C@H](OC(=O)c2ccc(-c3ccccc3)cc2)[C@@H](NC(=O)c2ccc3ccccc3c2)c2cc(OCCCO)ccc2N1C(=O)c1ccccc1	-0.491	1.31 (inactive)	-0.483 (inactive)	0.622 (inactive)	0.055 (inactive)	1.13 (inactive)	-0.0319 (inactive)	-0.0532 (inactive)	-0.221	0.0454
COC(=O)c1c(CC[C@@H](CO)NC(=O)N[C@@H](Cc2ccccc2)Cn2cc(-c3cncn3C)nn2)oc(C(C)=O)c1C(=O)OC	-0.649	-0.615 (inactive)	0.448 (inactive)	-2.95 (inactive)	-1.25 (inactive)	-0.688 (inactive)	0.681 (inactive)	0.438 (inactive)	-0.332	0.14
CO[C@H]1O[C@H](CO)[C@@H](OC(=O)Nc2ccc(C(F)(F)F)cc2)[C@H](OC(=O)Nc2ccccc2-c2ccccc2)[C@H]1OC(=O)Nc1ccccc1-c1ccccc1	-5.27	1.39 (inactive)	-5.4 (inactive)	-0.132 (inactive)	3.43 (inactive)	2.8 (inactive)	-0.853 (inactive)	-1.25 (inactive)	-4.63	0.201
C=CC[C@@]1(C(=O)N(C)C)N=C(c2ccc(OCCCO)cc2)O[C@@H]1c1ccccc1	0.879	-2.54 (inactive)	-0.235 (inactive)	0.13 (inactive)	0.95 (inactive)	-0.422 (inactive)	-0.936 (inactive)	-0.649 (inactive)	0.267	-0.33
COC(=O)[C@@]1(Cc2ccc(F)cc2)[C@H]2c3cc(C(=O)N(C)C)n(CCn4cc([N+](=O)[O-])nc4C)c3C[C@H]2CN1C(=O)c1ccccc1	-1.02	1.94 (inactive)	-1.05 (inactive)	-0.165 (inactive)	0.122 (inactive)	0.502 (inactive)	-0.984 (inactive)	-0.566 (inactive)	-0.801	0.267
O=C1C2C=CC(C(O)c3cccc(O)c3)N(Nc3ccccc3F)C2C(=O)N1c1ccccc1 (stereo not given)	0.244	-14.7 (active)	-0.343 (inactive)	-2.46 (inactive)	1.22 (inactive)	-7.32 (inactive)	0.684 (inactive)	0.573 (inactive)	0.133	0.0345
CCOC(=O)C1=CC[C@@H](c2ccccc2)N(S(=O)(=O)C[Si](C)(C)C)[C@H]1c1ccccc1	0.128	0.945 (inactive)	-0.013 (inactive)	0.407 (inactive)	0.257 (inactive)	-0.42 (inactive)	-0.618 (inactive)	-1.59 (inactive)	0.343	-0.125
COC(=O)C1=CC(CCCO)=CC(c2ccc(CN3CCCC3)cc2)N(Cc2sc3ccccc3c2Cl)C=C1C(=O)OC (stereo not given)	0.666	-2.54 (inactive)	0.691 (inactive)	-1.63 (inactive)	0.186 (inactive)	-1.62 (inactive)	0.735 (inactive)	1.29 (inactive)	0.85	-0.0084
C=CC[C@]1(C(=O)NCCCOC)N=C(c2ccc(OCCCO)cc2)O[C@H]1c1ccccc1	0.998	-0.96 (inactive)	0.619 (inactive)	-0.205 (inactive)	-0.661 (inactive)	0.0543 (inactive)	0.178 (inactive)	0.735 (inactive)	1.36	0.102
COCCCNC(=O)[C@@]1(Sc2ccc(C)cc2)CC(=O)N(C2CCCCC2)[C@@H]1c1ccc(CO)cc1I	0.5	-0.172 (inactive)	-0.326 (inactive)	0.335 (inactive)	0.627 (inactive)	-1.09 (inactive)	0.16 (inactive)	0.228 (inactive)	-1.66	-0.328
COc1ccccc1CN1C(=O)c2ccccc2[C@](Cc2ccccc2I)(C(=O)NCCCN(C)C)[C@@H]1c1ccc(CO)cc1	-6.49	-10.3 (active)	-9.07 (active)	-0.572 (inactive)	1.57 (inactive)	-0.133 (inactive)	-1.17 (inactive)	-2.71 (inactive)	-6.58	-0.175
Cc1c(NC(=O)/C(C#N)=C/c2ccc(Cl)cc2)c(=O)n(-c2ccccc2)n1C	0.244	-0.429 (inactive)	0.103 (inactive)	-2.14 (inactive)	0.888 (inactive)	-0.704 (inactive)	1.43 (inactive)	1.5 (inactive)	-0.345	-0.0871
CCC[C@@H]1C=C(C(=O)OCC)[C@H](c2ccccc2)N1S(=O)(=O)c1ccc(C)cc1	-0.197	1.53 (inactive)	-0.37 (inactive)	-0.0973 (inactive)	0.0362 (inactive)	1.84 (inactive)	-0.213 (inactive)	0.0062 (inactive)	-1.89	-0.0696
CCCC=C(CCC)[C@@H](NS(=O)(=O)c1ccc(Cl)cc1)c1ccccc1	1.1	0.733 (inactive)	0.604 (inactive)	-0.532 (inactive)	1.97 (inactive)	-0.233 (inactive)	-0.558 (inactive)	-1 (inactive)	-0.321	0.102
CCCCC(O)C1C=CC2C(=O)N(C)C(=O)C2N1Nc1ccccc1 (stereo not given)	-1.63	0.216 (inactive)	-1.39 (inactive)	0.957 (inactive)	1.22 (inactive)	1.53 (inactive)	-0.867 (inactive)	-0.618 (inactive)	-1.5	0.0742
C=C(COC)C(=O)CC[C@@H](OC(=O)c1cccnc1)c1cccc(OCCO)c1	0.312	0.798 (inactive)	-0.857 (inactive)	-0.289 (inactive)	0.543 (inactive)	0.544 (inactive)	1.16 (inactive)	0.927 (inactive)	-2.55	-0.162
Cc1ccccc1C(O)C1C=CC2C(=O)N(c3ccccc3)C(=O)C2N1Nc1ccccc1F (stereo not given)	-0.954	-0.822 (inactive)	-1.08 (inactive)	0.115 (inactive)	1.07 (inactive)	0.362 (inactive)	-0.274 (inactive)	-0.542 (inactive)	-1.01	0.202
COc1ccc([Si](C)(C)[C@H]2[C@H](CCO)O[C@@]3(C(=O)N(Cc4ccc(N5CCOC5=O)cc4)c4ccccc43)[C@@H]2C)cc1	-0.667	2.47 (inactive)	-2.66 (inactive)	1.02 (inactive)	2.02 (inactive)	5.44 (inactive)	1.32 (inactive)	0.714 (inactive)	-2.06	-0.0206
COc1ccc(CCNC(=O)[C@@H]2c3ccccc3C(=O)N(CC34CC5CC(CC(C5)C3)C4)[C@H]2c2ccc(CO)cc2)cc1	0.556	-0.547 (inactive)	-1.05 (inactive)	0.12 (inactive)	0.565 (inactive)	-0.134 (inactive)	0.517 (inactive)	0.119 (inactive)	0.618	0.399
CC(C)[Si](C#CCCCC#N)(O[C@H](c1ccccc1)c1cn([C@H](C)c2ccccc2)nn1)C(C)C	0.592	-1.06 (inactive)	0.181 (inactive)	0.31 (inactive)	0.559 (inactive)	-0.802 (inactive)	-0.708 (inactive)	-0.482 (inactive)	0.409	0.172
